About 83,000 compounds went through this panel and 20% of them were active in at least one assay; those are over-represented in the sample as a whole.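 Results are percent growth after 48 hours of single-concentration exposure. 100 means growth as in untreated cells, lower positive values show inhibition; negative values down to -100 show cell death.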 A number with no mark means an inactive call. Calls of active or inactive are those of the source. How the source made its calls: active means growth percent below 10; inactive means the rest.

The record followed here is PubChem BioAssay (NCI).

Common to all, as to test: NCI-60 one-dose screen, 48 h (100 = growth as untreated, 0 = no growth, -100 = all killed)
What all share (settings): 10 µM unless noted

Test [1] has as its system SR leukemia.
Test [2] relates to RPMI-8226 leukemia.
Test [3] concerns OVCAR-8 ovarian.
For test [4], the system named is OVCAR-5 ovarian.
The test system of test [5] is OVCAR-4 ovarian.
The test system of test [6] is SK-OV-3 ovarian.
The subject of test [7] is IGROV1 ovarian.
In test [8] the test system is OVCAR-3 ovarian.
For test [9], the system named is HS 578T breast.
Test [10] deals with NCI/ADR-RES ovarian.

For the molecule `C=C1CC[C@@H]2[C@](C)(COC(C)=O)[C@H](OC(C)=O)CC[C@@]2(C)[C@@H]1CC(Sc1ccccc1)C1=CCOC1=O` (stereo not given in full), the growth was 2.9% (active) in test [1]; -4.72% (active) in [2]; 11.9% in test [3]; 39.8% in [4]; 100% in test [5]; 57.7% in test [6]. In addition, the growth in test [7] is 25.2%; in [8], -84.2% (active); in test [9] it was 54.2%; in test [10], 10.1%.

`O=C(Nc1cccnc1Nc1ccc(F)cc1)c1cn(Cc2cccc(Oc3ccccc3)c2)nn1`: the growth in test [1] is 23.4%; in test [2] it was 78.9%; in [3], 81.4%; in test [4], 115%; in test [5], 86.5%; in [6], 87.4%. Also, the growth in test [7] was 91.2%; in test [8], 71.9%; in test [9] it was 69.3%; in test [10] it was 37.8%.

For the molecule `CCOC(=O)c1c(C)nc2c(c1N)CC(=O)N2Cc1cc(F)cc(Cl)c1`, the growth is 75.3% in test [1]; 71.7% in test [2]; 95.9% in test [3]; 97.5% in [4]; 67.5% in [5]; 115% in test [6]. The growth is 102% in [7], 93.8% in test [8], 108% in test [9] and 81.2% in test [10].

With `CCOC(=O)c1[nH]c(=O)c2c(C)nc(-c3ccccc3)cc2c1O`, the growth was 97% in test [1]; 93.8% in test [2]; 109% in [3]; 106% in test [4]; 117% in test [5]; 108% in test [6]. In addition, the growth in [7] was 1.43% (active); in test [8], 105%; in test [9], 98.4%; in [10] it was 103%.

As for `CC1(C)c2[nH]c3ccccc3c2C[C@]2(C)[C@H]3CC=C4[C@@H]5C[C@@](C)(C(N)=O)CC[C@]5(C)CC[C@@]4(C)[C@]3(C)CC[C@@H]12`, the growth in test [1] is 34.3%; in test [2] it was 38.3%; in [3], 50.8%; in test [4], 102%; in test [5] it was 32.4%; in test [6], 70.1%. Further, the growth in test [7] is 74.4%; in test [8], 58.3%; in test [9], 91.5%; in test [10] it was 67.5%.

For the molecule `O=C1/C(=C/c2cccs2)SC(=S)N1CCCN1CCOCC1`, the growth in test [1] is 92.5%; in test [2] it was 97.9%; in [3], 96%; in test [4] it was 105%; in test [5], 89.1%; in [6] it was 99.4%. For the same molecule, the growth is 97% in test [7], 113% in [8], 98.7% in [9] and 92.7% in test [10].

On to `Cc1nn(-c2ccccc2)c(Oc2ccccn2)c1-c1nc2ccccc2s1`, for which the growth in test [1] is 33.9%; in [2], 97.5%; in test [3] it was 102%; in test [4], 93.4%; in test [5] it was 98.7%; in test [6], 97.5%. For the same molecule, the growth was 90.6% in test [7], 102% in test [8], 110% in test [9] and 98.1% in test [10].

Take `CCCCCCCCCCCCCCCCCCOc1ccccc1CC(=O)NCC[N+]1(C)CCCC1`: the growth in test [1] is 23%; in test [2], 52.7%; in test [3] it was 49.7%; in [4], 22.9%; in [5] it was 42.5%; in test [6], 77.4%. Besides, the growth in [7] was -21.5% (active); in test [8] it was 39%; in [9], 60.7%; in [10], 103%.

Take `C#COc1cccc(Nc2ncnc3ncc(NC(=O)CCl)cc23)c1`: the growth in [1] was 16.2% [6.25 µM]; in test [2] it was 52.9% [6.25 µM]; in test [3], 10.3% [6.25 µM]; in test [4], 31.5% [6.25 µM]; in test [5], 32.6% [6.25 µM]; in test [6], 53.1% [6.25 µM]. Besides, the growth in [7] was -42.4% [6.25 µM] (active); in [8], -56.4% [6.25 µM] (active); in test [9] it was 43.4% [6.25 µM]; in test [10], 12% [6.25 µM].

Consider `CCOC(=O)C1=C(NC)OCC1=O`, for which the growth in test [1] is 93.6%; in test [2], 99.6%; in [3], 98.6%; in test [4], 115%; in [5] it was 112%; in test [6], 110%. Besides, the growth in test [7] was 113%; in test [8] it was 109%; in [9], 94.7%; in test [10], 105%.

For `Cc1ccc(Cc2cnc(NC(=O)c3cc(Br)cs3)s2)cc1`, the growth in test [1] was 18.2%; in [2] it was 53.2%; in test [3], 82.7%; in test [4], 94.2%; in test [5], 77.3%; in [6] it was 64.9%. For the same molecule, the growth in [7] was 49.6%; in [8] it was 61.9%; in [9], 73.2%; in test [10] it was 33.5%.

`S=C1CCSC(=S)N1CCCN1C(=S)CCSC1=S`: the growth is 21% in test [1]; 3.38% (active) in test [2]; 55.3% in test [3]; 82.8% in test [4]; 83.7% in test [5]; 112% in test [6]. The growth in test [7] was 85.8%; in test [8] it was 34.1%; in test [9], 83.2%; in test [10], 80.7%.

As for `O=C(CSc1nc2ccc([N+](=O)[O-])cc2[nH]1)Nc1ccc(F)cc1`, the growth is 33.7% in test [1]; 24.1% in test [2]; 67.3% in test [3]; 91.8% in test [4]; 34.6% in [5]; 63.1% in [6]. The growth in test [7] was 68.4%; in [8], 47.8%; in test [9], 74%; in test [10] it was 59%.

`Cn1cc(-c2nonc2-c2c[nH]c3ccc(Br)cc23)c2cc(Br)ccc21`: the growth in test [1] was 20.5%; in test [2], 41.3%; in test [3], 34%; in test [4], 37.6%; in [5], -2.18% (active); in test [6], 53.7%. Besides, the growth in [7] is 59%; in [8] it was 33.6%; in [9] it was 31.6%; in test [10], 36.6%.

`COC(=O)c1n[nH]c2ccc3nc(-c4cn[nH]c4C(F)(F)F)c4c(c3c12)CCCC4`: the growth in test [1] is 11.9%; in [2] it was 57.5%; in [3] it was 34.6%; in [4] it was 70.2%; in test [5], 62.5%; in test [6], 15.3%. For the same molecule, the growth in test [7] was 19.5%; in test [8], 56.4%; in test [9] it was 9.88% (active); in test [10] it was 83.7%.

As to `O=C1c2cccc(NCCN=Cc3cc(O)ccc3O)c2C(=O)c2c(NCCN=Cc3cc(O)ccc3O)cccc21`, the growth in [1] was 40.4%; in [2], -60.1% (active); in test [3] it was 7.56% (active); in test [4], -28.1% (active); in test [5], -47% (active); in test [6] it was 73.4%. Also, the growth in test [7] was -6.03% (active); in test [8], -48.8% (active); in [9], -37.6% (active); in [10], 42.9%.

With `O=C1c2ccc3c4ccc5c6c(ccc(c7ccc(c2c37)C(=O)N1CCC[P+](c1ccccc1)(c1ccccc1)c1ccccc1)c64)C(=O)N(CCC[P+](c1ccccc1)(c1ccccc1)c1ccccc1)C5=O`, the growth in [1] is 35.9%; in test [2], 21.3%; in [3], 50.4%; in [4], 74.1%; in [5] it was 75.9%; in [6], 91.7%. Moreover, the growth in test [7] was 29.6%; in [8], 37.4%; in test [9] it was 81.2%; in [10], 97.2%.

On to `CCCCCCCCCCCCCCCC(N)c1ccccc1` (stereo not given), for which the growth in [1] was -26.1% (active); in [2], -27.9% (active); in test [3], -26.3% (active); in [4], 79.7%; in test [5], -15.8% (active); in test [6], 77.1%. In addition, the growth in test [7] was -46.6% (active); in [8], -70.2% (active); in test [9] it was 60.6%; in test [10], -31.1% (active).

With `C=CC(=O)NCc1ccc(Nc2nccc(-c3ccc(N4CCCC4)c(C#N)c3)n2)cc1`, the growth in [1] was 5.13% (active); in test [2], 46.7%; in test [3] it was 30.8%; in test [4], 75.3%; in test [5], 16.2%; in [6], 29.6%. Further, the growth was 25.2% in test [7], 33.4% in test [8], 25.4% in [9] and 34.4% in test [10].

Consider `Cc1nc2ncnc(Cl)c2[nH]1`, for which the growth in [1] is 98.3%; in test [2] it was 82.4%; in test [3], 95.4%; in test [4], 109%; in [5], 106%; in test [6] it was 105%. Besides, the growth was 106% in test [7], 108% in test [8], 110% in [9] and 108% in test [10].

`COc1ccc(-c2nnc(-c3ccc4c(c3)nc(-c3ccncc3)n4C3CCCCC3)o2)cc1`: the growth in [1] was 46.6%; in test [2] it was 34.1%; in [3], 53.5%; in test [4], 102%; in test [5], 61.1%; in test [6], 80.4%. The growth in test [7] was 73.7%; in [8], 67.3%; in [9], 68.6%; in [10], 56.9%.

In the case of `Nc1c(C(=O)Nc2ccccc2Cl)sc2nc3c(cc12)C(O)CCC3` (stereo not given), the growth in test [1] is 13.4%; in test [2] it was 25.2%; in test [3] it was 32.3%; in test [4], 80.6%; in [5], 53.9%; in test [6], 42.9%. Besides, the growth is 57.2% in [7], 15.5% in [8], 58.5% in [9] and 18.8% in [10].

As for `CC(=O)Nc1nc2ccc(NS(=O)(=O)c3cccc4c(N(C)C)cccc34)cc2[nH]1`, the growth in test [1] is 24.8%; in test [2], 43.3%; in test [3], 85.4%; in test [4], 84.4%; in test [5], 76.9%; in test [6], 88.1%. For the same molecule, the growth was 51.5% in test [7], 41.1% in test [8], 52.3% in test [9] and 97.7% in [10].

With `O=C(Nc1cc(Cl)ccc1O)c1ccc(Nc2ccnc(C(F)(F)F)c2)cc1`, the growth was 23.7% in test [1]; -6.66% (active) in test [2]; 51.8% in test [3]; 86.4% in test [4]; 43.3% in test [5]; 64.1% in test [6]. Besides, the growth in [7] was 36%; in [8] it was 14.3%; in [9], 49.9%; in [10] it was 35.1%.

`CCOC(=O)c1c2c(n3ccc(C)cc13)C(=O)c1ccccc1C2=O`: the growth was 84.8% in test [1]; 98% in [2]; 86.1% in test [3]; 109% in test [4]; 101% in [5]; 103% in test [6]. In addition, the growth was 78% in [7], 88.2% in [8], 93.3% in test [9] and 95% in [10].

Turning to `N=C(N)c1ccc(-c2ccc(-c3cc(Cl)cc(Cl)c3)o2)o1`, the growth in test [1] was -50% (active); in [2] it was -33.6% (active); in test [3], -41.7% (active); in test [4] it was -72.2% (active); in test [5], -76.3% (active); in test [6], -59% (active). Moreover, the growth was -52.5% (active) in [7], -87.9% (active) in test [8], 64.8% in test [9] and -38.5% (active) in test [10].

With `CC1=C(CCC(C)N(C)Cc2ccc(OCCCN3CCCC3)cc2)C(C)(C)CCC1` (stereo not given), the growth was -24.9% (active) in [1]; -14.3% (active) in [2]; 45.7% in [3]; 25.4% in test [4]; 60.2% in [5]; 36.5% in [6]. Further, the growth is 42.9% in [7], 23.6% in [8], 36.4% in [9] and 63% in test [10].
